# A1 inh = inhibitors of the anti-apoptotic protein A1, read as caspase activation; MEF A1-2A-BIM cells, Caspase-Glo 3/7 luminescence, 3 h; percent of clofoctol response, vehicle zero; caspase activation, % (test concentration not listed); 0.066% of 330,000 active;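 active means over half of replicate activation scores above 10%, or exactly half above 10 with the replicate mean above 10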
# Beta apoptosis = blocks beta cell apoptosis. INS-1E cytokine-induced death, ATP luminescence, 48 h; percent of positive-control rescue, neutral wells zero. 0.8% of 300,000 active. AID 435005. protection from apoptosis, % (concentration not given with the values);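 active means Every replicate reaches about 75%, or at least half do and their mean reaches it too, limit read from the data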;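 further: 0% = cytokine-treated negative control wells and 100% = positive control rescue; higher means more ATP so stronger rescue from cytokine killing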
# Mdm2-MdmX inh = disrupts the human Mdm2-MdmX interaction. 3% of 330,000 active. AID 485346. O15151+Q00987. inhibition, % at 8 µM. SaOS-2 split-luciferase Mdm2/MdmX complementation, luminescence;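 active means inhibition of at least 50% at 8 µM in the primary screen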
# aSyn 5UTR inh = MLPCN primary screen, SNCA 5' untranslated region; alpha-synuclein 5'UTR reporter, inhibitor activity; inhibition, % (tested at 7.5 µM); 0.82% of 300,000 active; AID 1813; in the data active means inhibition above about 60%;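 further: H4 neuroglioblastoma cells stably carrying SNCA 5'UTR luciferase fusion; 0% = DMSO wells and 100% = positive control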
# CSC inhib = cancer stem cell inhibition; cancer stem cell-like cells viability, luminescence; inhibition, % at 7.5 µM; 1.1% of 300,000 active; AID 2717; in the data active means inhibition above about 75%; tested in HMLE shEcad cells
# The depositor's hits bear a star; u = inconclusive; x = no result given. The list is not random: actives were taken first. Their share in the collection is about 4.1%.
SMILES,A1 inh,Beta apoptosis,Mdm2-MdmX inh,aSyn 5UTR inh,CSC inhib
O=C(NCCN1CCCC1)c1ccc2c(c1)N(Cc1cccc(Cl)c1)C(=O)c1ccccc1S2(=O)=O,0.5,0.3,38.7,-22.2,107.1*
O=C(Nc1cccnc1Cl)c1cccs1,-0.1,3.5,17.2,-8.0,-5.0
Nc1nc(-c2ccccn2)nc(N)c1Cc1ccccc1F,-0.4,20.1,7.4,-246.3,-12.8
CC1=C(CC(=O)c2ccc(Cl)cc2)C(=O)c2ccccc2C1=O,-0.6,98.9*,-3.4,-70.0,41.2
CC1CCCCC1NS(=O)(=O)c1ccc(S(=O)(=O)NCc2ccncc2)cc1 (stereo not drawn),-0.2,77.2*,-2.1,7.1,x
COc1cc(/C=N/Nc2nc(N3CCCCC3)nc(N3CCCCC3)n2)ccc1OC(=O)c1ccco1,-0.3,0.2,0.8,2.6,-8.7
Cc1ccc(C2(c3noc(CN4CCC(c5ccncc5)CC4)n3)CCCC2)cc1,-0.2,13.7,-22.3,-16.5,91.8*
COc1cc(-c2nc3cnccn3c2Nc2ccc(C(C)C)cc2)ccc1O,-0.6,x,33.7,-0.8,x
CCN(CC)c1nc(Nc2ccc(Cl)cc2)nc(OCC#N)n1,-0.8,9.2,29.2,70.0*,1.0
COc1ccc(N(C(=O)c2ccco2)C(C(=O)NC2CCCCC2)c2cccs2)cc1OC (stereo not drawn),-0.1,-3.2,22.2,5.4,-17.6
COc1ccc(OC)c(/C=C(\C)C(=O)c2c(C)cc(C)[nH]c2=O)c1,-0.2,-2.5,-1.2,-5.9,15.8
COc1cc(C(=O)c2cocc2C(=O)c2ccc3c(c2)OCO3)cc(OC)c1OC,0.5,45.4,x,66.7*,49.7
Cc1cccc(NC(=O)CCC(=O)N/N=C/c2ccc(O)cc2O)c1,0.6,-0.3,-13.9,6.5,79.3*
CCS(=O)(=O)Nc1ccc(-c2cc(-c3ccccc3)c3cc(C)ccc3n2)cc1,1.0,5.3,x,9.2,85.2*
O=C(/C=C/Nc1ccc(F)cc1Br)c1ccccc1,-8.7,18.4,19.8,69.7*,36.0
Cc1ccc(OCCSc2nc(NC(C)C)nc(NC(C)C)n2)cc1,0.2,39.4,3.7,24.8,89.6*
Cc1ccc(-c2csc(NC(=O)c3ccc([N+](=O)[O-])o3)n2)cc1,-0.1,46.2,38.7,-234.1,127.2*
CCc1nc2ccc(C(=O)N(C)CC(=O)Nc3ccc(F)c(F)c3F)cc2nc1CC,x,x,5.2,x,x
O=C(NC(=S)NCc1cccnc1)c1ccc([N+](=O)[O-])cc1,-0.3,-5.6,6.6,-21.6,-4.9
COc1cccc(-n2cn[nH]c2=S)c1,-0.9,0.4,3.3,-5.8,-4.1
Cc1cc(S(=O)(=O)NCc2ccncc2)c(C)cc1Br,0.3,74.7*,24.4,-21.7,-3.2
O=C(NCC1OCCc2ccccc21)c1ccc(NC(=O)c2ccc(Cl)cc2)cc1 (stereo not drawn),0.9,37.0,47.3,79.4*,-11.2
Cn1cccc1C(NC(=O)c1ccccc1)C(Cl)(Cl)Cl (stereo not drawn),0.4,-1.5,7.3,3.9,2.2
COCCCNC(=O)c1ccc(S(=O)(=O)c2ccc(Cl)cc2)c(NC(C)=O)c1,0.3,x,3.8,2.0,x
O=C(N/N=C/c1sc2ccccc2c1O)c1cccc2ccccc12,0.0,97.1*,x,91.6*,97.4*
SMILES,A1 inh,Beta apoptosis,Mdm2-MdmX inh,aSyn 5UTR inh,CSC inhib
CCc1nnc(NC(=O)CSc2nc(-c3ccccc3)cc(-c3ccc(F)cc3)c2C#N)s1,7.1*,4.0,15.4,33.6,-6.8
CC(C)c1onc(C(=O)N2CCN(c3ccc(F)cc3)CC2)c1[N+](=O)[O-],-0.9,-1.6,2.6,-0.3,-9.9
CCCNCc1cc(Br)ccc1OCC(=O)NCCc1ccccc1,-0.4,x,2.4,-23.7,x
CN(C)c1ccc(-c2nnc(-c3cccs3)o2)cc1,-16.5,-2.6,-49.8,81.9*,x
C/C(=N\OCc1ccc(C#N)cc1)c1ccccc1,-7.2,x,-102.4,-119.8,1.1
COc1ccc(S(=O)(=O)N2CCCCC2)cc1NC(=O)c1cncc(Br)c1,-0.6,1.8,-13.1,x,-15.9
CCC(=O)Nc1nc2ccccc2n1Cc1ccc(C)cc1,-1.0,22.3,38.2,77.4*,-7.0
O=C(c1ccc2c3n(nc2c1)-c1ccccc1CO3)N1CCOCC1,-13.0,x,-25.3,-113.7,98.0*
CC(=O)c1sc(NC(=O)C2CCN(c3ncnc4sc(C)c(C)c34)CC2)nc1-c1ccccc1,-0.1,x,9.5,1.1,6.7
CC1(C)C=Cc2c(ccc3c2OC[C@H](c2ccc(O)cc2O)C3)O1,0.4,2.2,-46.9,x,114.2*
Cc1snc(S(=O)(=O)/C(C#N)=N/Nc2cccc(C(F)(F)F)c2)c1C#N,-0.3,1.9,17.0,4.4,88.1*
C=CCn1cccc(/C=C/C(=O)c2ccc(C(C)(C)C)cc2)c1=S,0.2,1.2,x,-74.4,110.6*
CCCCC[n+]1ccn(C2=C([O-])c3ccccc3C(=O)/C2=N\S(=O)(=O)c2ccccc2)c1,2.2,90.2*,18.4,47.2,-10.4
O=S(=O)(NCC(Nc1ccc(Cl)cc1)c1ccccc1)c1ccccc1 (stereo not drawn),0.0,6.6,16.7,24.2,62.9
C/C(=N\NC(=S)Nc1c(C)cccc1C)c1cc2ccccc2o1,-0.8,10.2,16.7,5.2,13.1
COc1ccc(/C=C/c2nc3cc(-c4ccccc4)ccc3o2)cc1O,0.0,3.5,10.4,-42.7,102.1*
N=c1c2c(n(Cc3ccc(Br)cc3)c3c1CCC3)CCCC2,-0.1,115.4*,43.2,u,12.5
Cc1ccc(S(=O)(=O)CCC(=O)OC2CC(C)OC2=O)cc1 (stereo not drawn),0.7,-4.3,4.2,x,-15.0
Cn1c(=N)n(CC(=O)c2ccccc2)c2ccccc21,-7.1,x,-62.3,89.8*,-2.9
Cc1ccccc1OCCC(=O)OCC(=O)NNC(=O)c1cccs1,0.3,-7.0,9.3,x,x
Cc1ccc(C)c(OCC(=O)N2CCN(c3ncccn3)CC2)c1,-0.5,-1.9,-15.8,x,-3.8
COc1cc(-c2noc(C)c2C(=O)NCCO)cc(OC)c1OC,2.1,-2.2,18.7,7.9,x
CCOC(=O)C1CCN(C(=O)CCC2CCCC2)CC1,0.7,1.1,4.3,-3.3,-13.3
O=c1cc(-c2ccco2)oc2c1ccc1ccccc12,-0.2,-0.3,29.8,-30.8,7.7
Brc1ccc(-c2nc(-c3ccccn3)no2)o1,-7.8,10.8,1.8,79.5*,11.8
CCN(CC)S(=O)(=O)c1ccc(OC)c(NC(=O)OCc2ccccc2)c1,0.7,-0.3,11.4,9.5,9.4
C(=C\c1nc2ccccc2[nH]1)/c1ccccc1,-7.3,51.6,-27.1,46.8,81.7*
COc1cccc(NC(=O)CCC2CCN(C(=O)c3cncs3)CC2)c1,-1.0,1.7,18.6,0.2,4.2
